Records with an inconclusive call do not appear. Activity calls are given as the source filed them. How the source made its calls: active means hit-call score of the fitted dose curve at least 0.9, where 1 is the maximum; inconclusive means response in the unintended direction; inactive means score below 0.9.

For the experiment, the target named is human Phosphodiesterase 10 (PDE10), PDE10A (gene 10846) (UniProt Q9Y233). Briefly: NVS_ENZ_hPDE10: NovaScreen (NVS) Enzymatic Assay for human Phosphodiesterase 10 (PDE10) (AID 2283195). As for the experimental part: NVS_ENZ_hPDE10 is a biochemical, single-readout assay that uses extracted gene-proteins in a cell-free assay. Measurements were taken 1 hour after chemical dosing in a 384-well plate.NVS_ENZ_hPDE10 is one of one assay component(s) measured or calculated from the NVS_ENZ_hPDE10 assay. It is designed to make measurements of enzyme activity, a form of enzyme reporter, as detected with fluorescence intensity signals by Fluorescence and electrophoretic mobility shift technology.Data from the assay component NVS_ENZ_hPDE10 was analyzed into 1 assay endpoint. This assay endpoint, NVS_ENZ_hPDE10, was analyzed in the positive analysis fitting direction relative to DMSO as the negative control and baseline of activity. Using a type of enzyme reporter, loss-of-signal activity can be used to understand changes in the enzymatic activity as they relate to the gene PDE10A. Furthermore, this assay endpoint can be referred to as a primary readout, because this assay has produced multiple assay endpoints where this one serves a enzymatic activity function. To generalize the intended target to other relatable targets, this assay endpoint is annotated to the esterase intended target family, where the subfamily is phosphodiesterase.
human Phosphodiesterase 10 (PDE10), PDE10A (gene 10846), sequence (Q9Y233 whole entry, looked up): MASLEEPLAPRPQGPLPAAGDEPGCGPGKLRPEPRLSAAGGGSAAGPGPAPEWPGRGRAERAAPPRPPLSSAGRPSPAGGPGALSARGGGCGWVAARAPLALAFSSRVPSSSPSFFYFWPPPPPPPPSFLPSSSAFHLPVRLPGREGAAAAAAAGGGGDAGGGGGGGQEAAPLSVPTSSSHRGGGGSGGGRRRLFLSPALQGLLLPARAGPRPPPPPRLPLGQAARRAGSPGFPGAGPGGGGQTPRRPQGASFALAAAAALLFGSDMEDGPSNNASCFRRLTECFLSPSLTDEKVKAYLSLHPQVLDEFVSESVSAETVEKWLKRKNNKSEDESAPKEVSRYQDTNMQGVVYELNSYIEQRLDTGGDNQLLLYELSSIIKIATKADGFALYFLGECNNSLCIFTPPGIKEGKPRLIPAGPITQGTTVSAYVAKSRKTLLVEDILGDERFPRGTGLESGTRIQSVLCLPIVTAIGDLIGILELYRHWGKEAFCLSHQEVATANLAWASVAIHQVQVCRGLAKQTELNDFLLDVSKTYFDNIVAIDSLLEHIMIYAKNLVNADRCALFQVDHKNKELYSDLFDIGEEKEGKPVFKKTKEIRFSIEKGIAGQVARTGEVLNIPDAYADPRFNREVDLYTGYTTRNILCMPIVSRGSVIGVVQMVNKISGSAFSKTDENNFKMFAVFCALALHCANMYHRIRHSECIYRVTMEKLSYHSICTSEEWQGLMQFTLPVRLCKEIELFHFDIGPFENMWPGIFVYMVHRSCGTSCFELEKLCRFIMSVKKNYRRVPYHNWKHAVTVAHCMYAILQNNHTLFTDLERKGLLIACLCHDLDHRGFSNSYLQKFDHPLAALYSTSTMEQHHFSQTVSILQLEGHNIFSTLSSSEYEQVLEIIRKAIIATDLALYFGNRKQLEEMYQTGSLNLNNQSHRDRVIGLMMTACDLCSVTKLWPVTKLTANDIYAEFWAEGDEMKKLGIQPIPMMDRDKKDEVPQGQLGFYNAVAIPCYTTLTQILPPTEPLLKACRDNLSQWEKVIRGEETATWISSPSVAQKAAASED
Binding assays used specific radioligands (tritiated, iodinated) with non-radioactive competitive displacement ligands in agonist or antagonist protocols (as indicated) and various reference compounds and inhibitors to titrate specific binding to receptors and transporters. Most enzyme assays (CYPs, kinases, phosphatases, proteases, HDACs) used recombinant protein and specific substrates (fluorescence mostly, some colorimetric and radioactive) and inhibitors, followed by a biochemical separation of substrate and product. All assays for the biochemical HTS were initially run in duplicate at a single concentration (10 uM for CYP450 assays and 25 uM for all others). Assay-chemical combinations meeting a pre-defined threshold (e.g., 30% inhibition and other criteria defined below) were then run in singleton concentration-response format with maximum concentration of 20 uM for CYPs and 50 uM for all others. Each assay was run with positive and negative controls, and concurrent controls on every plate. The follow-up (secondary) screen tested active chemical-pairs in concentration series, as well as a few additional assays not tested in the primary screen, some selected negative inactives, and several cases re-run in the concentration series for confirmatory purposes.
On to `Nc1cc([N+](=O)[O-])ccc1Cl`, for which the call was inactive.

`CC(=O)OCc1ccc2c(c1)OCO2`: the compound was classed as inactive.

By AC50 is commonly meant the concentration giving half of the maximal activity seen. As for `O=[N+]([O-])c1cc(C(F)(F)F)ccc1Cl`, the AC50 is 35 µM (active).

As for `Cc1c(Cl)c(=O)oc2cc(O)ccc12`, the AC50 was 0.582 µM (active).

On to `CC1(C)[C@H](C(=O)OCc2cccc(Oc3ccccc3)c2)[C@@H]1C=C(Cl)Cl`, for which the compound was called inactive.

For the compound `OC1C(O)C(O)C(O)C(O)C1O` (stereo not drawn), the compound was classed as inactive.

With `OCC(CO)(CO)COCC(CO)(CO)CO`, the AC50 was 23.1 µM (active).

Consider `c1ccc2c(c1)c1cccc3ccc4cccc2c4c31`, for which the compound was classed as inactive.

`COc1cc2ncnc(Nc3cccc(Cl)c3)c2cc1OC`: the AC50 was 2.52 µM (active).

`CC1CCC2CC1C2(C)C` (stereo not drawn): the result was inactive.

Take `COC(=O)OC`: the compound was called inactive.

In the case of `CCCCC/C=C/C=C/C=O`, the compound was classed as inactive.

Regarding `C#C[C@]1(O)CC[C@H]2[C@@H]3CCC4=Cc5oncc5C[C@]4(C)[C@H]3CC[C@@]21C`, the result was inactive.

As for `CCCCC(CC)COCCC#N` (stereo not drawn), the compound was called inactive.

Regarding `Cc1ccc2ccccc2n1`, the AC50 is 9.74 µM (active).

With `O=C=NC1CCC(CC2CCC(N=C=O)CC2)CC1` (stereo not drawn), the compound was called inactive.

Regarding `CCc1c(C)cc(N)c(CC)c1N`, the compound was classed as inactive.

For `CCO[Si](CCCS)(OCC)OCC`, the AC50 is 32.1 µM (active).

These data come from PubChem BioAssay (EPA / NIEHS).
